In PubChem BioAssay:
Active and inactive are the calls of the source. Unless noted, the rule behind the calls is not given here.

What was measured:
[1] = HepG2 liver cancer cell viability effects, profiling panel, resazurin fluorescence, 24 h, PK04 Diversity Set (AID 1172); settings: higher = more signal
[2] = basal S. cerevisiae growth modulation, no modifier, primary screen, OD600, strain BY4716, 24 h, basal condition (AID 1173); settings: OD600, 24 h, higher = more signal, called active from +8 up or from −8 down
[3] = MM1S myeloma cell viability, profiling panel, resazurin fluorescence, basal, 24 h, PK04 Diversity Set (AID 1174); settings: higher = more signal, called active from +8 up or from −8 down;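 note: MM1S multiple myeloma cell line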
[4] = biological target: Dihydroorotate dehydrogenase (quinone), mitochondrial (Plasmodium falciparum (isolate 3D7)) (UniProt Q08210); assay: PfDHODH enzyme inhibitors, primary screen, biochemical, C-terminal His tag, absorbance 600 nm (AID 1175); settings: DCIP absorbance 600 nm, higher = more signal, called active from +8 up or from −8 down;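 note: recombinant parasite enzyme with a five histidine tag at its C terminus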
[5] = P. aeruginosa biofilm formation inhibitors, primary screen, strain PAO1, LB-PBS medium, absorbance 600 nm (AID 1176); settings: P. aeruginosa PAO1 growth/biofilm, A600, 12 h; higher = more signal
[6] = S. cerevisiae RM11-1a growth modifiers, primary screen, strain RM11-1a, OD600, basal, 24 h (AID 1177); settings: OD600, 24 h, higher = more signal, called active from +8 up or from −8 down;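 note: cultures grown under basal conditions with no added stressor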
[7] = E. coli acrAB mutant growth effects, primary screen, E. coli filamentation inducers, strain DRC39, OD650, 24 h (AID 1178); settings: higher = more signal, called active from +8 up or from −8 down;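 note: growth measured as culture turbidity by optical density at 650 nm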
[8] = E. coli acrAB mutant growth effects, primary screen, E. coli filamentation inducers, strain DRC39, OD650, 48 h (AID 1179);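 note: screen aims at cell division blockers that make cells filament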; settings: E. coli DRC39 delta-acrAB growth, higher = more signal, called active from +8 up or from −8 down
[9] = RPMI8226 myeloma cell viability, profiling panel, resazurin fluorescence, basal, 24 h, PK04 Diversity Set (AID 1180); settings: higher = more signal;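 note: RPMI8826 multiple myeloma cell line at 5000 cells per well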
[10] = biological target: E3 ubiquitin-protein ligase XIAP (Homo sapiens) (UniProt P98170); assay: XIAP binders, primary screen, biophysical, small-molecule microarray, fluorescence 635 nm (AID 1181); settings: small-molecule microarray binding, higher = more signal;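 note: score merges 667 nm emission and signal to noise over triplicate slides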
[11] = test system: XIP peptide (Xip251-270) binding; assay: small-molecule binders of XIP peptide, primary screen, biochemical, small-molecule microarray, fluorescence 635/667 nm, 0.1 µg/mL protein (AID 1182); settings: fluorescent protein binding, 635 nm, higher = more signal, called active from +8 up or from −8 down
XIP peptide (Xip251-270) = assay: small-molecule binders of XIP peptide, primary screen, biochemical, small-molecule microarray, fluorescence 635/667 nm, 0.5 µg/mL protein (AID 1183); settings: small-molecule microarray binding, fluorescence 635 nm; higher = more signal
[12] = Plasmodium falciparum growth inhibition, primary screen, strain 3D7, DAPI fluorescence, 100 nL (AID 1184);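 note: parasites grown inside human red blood cells in medium with human serum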; settings: P. falciparum 3D7 growth, 3 d, higher = more signal
[13] = biological target: Homeobox protein Hox-A13 (Mus musculus) (UniProt Q62424); assay: inhibitors of HoxA13-DNA binding, primary screen, biochemical, fluorescence polarization, labeled oligonucleotide (AID 1185); settings: 15 min, higher = more signal, called active from +8 up or from −8 down
[14] = inhibitors of hydroxyurea-induced Chk1 phosphorylation, primary screen, imaging, HeLa, phospho-Chk1 antibody, percent positive cells (AID 1186); settings: hydroxyurea-induced phospho-Chk1 immunofluorescence imaging, higher = more signal
[15] = inhibitors of hydroxyurea-induced Chk1 phosphorylation, primary screen, imaging, HeLa, phospho-Chk1 nuclear intensity (AID 1187); settings: hydroxyurea-induced phospho-Chk1 immunofluorescence imaging, higher = more signal

Chain of E3 ubiquitin-protein ligase XIAP (Homo sapiens) (P98170 whole entry, looked up): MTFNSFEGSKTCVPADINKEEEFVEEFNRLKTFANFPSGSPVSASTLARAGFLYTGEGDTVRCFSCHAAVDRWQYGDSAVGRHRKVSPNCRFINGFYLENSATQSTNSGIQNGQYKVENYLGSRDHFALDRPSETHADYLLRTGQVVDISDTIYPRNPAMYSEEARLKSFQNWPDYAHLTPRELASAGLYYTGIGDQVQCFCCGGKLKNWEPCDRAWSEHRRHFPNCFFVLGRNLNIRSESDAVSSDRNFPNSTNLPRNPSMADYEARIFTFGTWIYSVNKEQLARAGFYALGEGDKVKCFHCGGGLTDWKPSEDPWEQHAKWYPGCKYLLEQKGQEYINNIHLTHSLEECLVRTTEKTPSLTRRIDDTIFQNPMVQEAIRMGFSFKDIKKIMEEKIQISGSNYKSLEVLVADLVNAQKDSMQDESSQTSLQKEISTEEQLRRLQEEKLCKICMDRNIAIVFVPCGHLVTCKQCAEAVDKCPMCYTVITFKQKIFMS
Chain of Dihydroorotate dehydrogenase (quinone), mitochondrial (Plasmodium falciparum (isolate 3D7)) (Q08210 whole entry, looked up): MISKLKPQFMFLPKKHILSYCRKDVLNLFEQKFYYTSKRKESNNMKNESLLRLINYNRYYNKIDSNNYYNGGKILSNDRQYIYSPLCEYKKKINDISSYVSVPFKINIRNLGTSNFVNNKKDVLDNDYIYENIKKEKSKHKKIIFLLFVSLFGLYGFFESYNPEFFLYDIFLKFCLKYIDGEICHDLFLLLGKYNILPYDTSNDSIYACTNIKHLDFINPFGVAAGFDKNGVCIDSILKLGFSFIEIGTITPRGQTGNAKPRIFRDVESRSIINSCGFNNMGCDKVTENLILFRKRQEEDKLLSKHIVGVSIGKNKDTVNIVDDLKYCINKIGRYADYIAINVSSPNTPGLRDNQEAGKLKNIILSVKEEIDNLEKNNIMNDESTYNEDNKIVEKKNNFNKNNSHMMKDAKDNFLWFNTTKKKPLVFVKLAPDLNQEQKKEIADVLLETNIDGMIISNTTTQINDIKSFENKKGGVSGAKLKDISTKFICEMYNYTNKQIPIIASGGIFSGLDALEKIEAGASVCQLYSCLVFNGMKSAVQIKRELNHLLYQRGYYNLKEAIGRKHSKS
Chain of Homeobox protein Hox-A13 (Mus musculus) (Q62424 whole entry, looked up): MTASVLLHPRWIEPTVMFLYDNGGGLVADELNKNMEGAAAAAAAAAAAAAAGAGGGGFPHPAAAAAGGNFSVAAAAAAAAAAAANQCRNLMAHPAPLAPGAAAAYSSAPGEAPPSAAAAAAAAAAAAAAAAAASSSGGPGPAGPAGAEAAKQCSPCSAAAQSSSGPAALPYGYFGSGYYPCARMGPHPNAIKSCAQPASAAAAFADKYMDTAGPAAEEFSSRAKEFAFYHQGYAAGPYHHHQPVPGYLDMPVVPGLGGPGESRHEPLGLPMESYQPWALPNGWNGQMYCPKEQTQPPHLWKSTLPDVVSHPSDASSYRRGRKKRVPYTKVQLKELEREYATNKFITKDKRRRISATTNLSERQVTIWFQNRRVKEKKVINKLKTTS

| SMILES | z-score [1] | z-score [2] | z-score [3] | composite z-score [4] | z-score [5] | z-score [6] | z-score [7] | z-score [8] | z-score [9] | composite z-score [10] | composite z-score [11] | composite z-score (XIP peptide (Xip251-270)) | z-score [12] | z-score [13] | z-score [14] | z-score [15] |
| --- | --- | --- | --- | --- | --- | --- | --- | --- | --- | --- | --- | --- | --- | --- | --- | --- |
| CCCCCN1CC=CC23O[C@@H]4/C=C\CCCOC(=O)C4[C@H]2C(=O)N(CCO)[C@@H]3C1=O (some centres undefined) | -0.192 | -1.2 (inactive) | 1.22 (inactive) | -0.195 (inactive) | 0.938 (inactive) | -0.843 (inactive) | 0.859 (inactive) | 0.188 (inactive) | 0.936 | -0.0918 | -0.0751 (inactive) | 0.663 | -1.31 | -3.77 (inactive) | 0.169 (inactive) | 0.205 (inactive) |
| COC(=O)[C@H](Cc1ccccc1)N1CC(C)(OC)O[C@@H](Cc2ccccc2)[C@H]1/C=C/C1CC1 (some centres undefined) | 0.0905 | -0.968 (inactive) | -0.32 (inactive) | 0.512 (inactive) | -0.532 (inactive) | 0.815 (inactive) | -0.311 (inactive) | 0.215 (inactive) | -0.249 | 0.0583 | 0.242 (inactive) | -0.128 | 0.291 | -4.77 (inactive) | 0.512 (inactive) | 1.22 (inactive) |
| C=CCNC(=O)[C@@H]1[C@H]2C(=O)O[C@H](c3ccccc3)[C@H](c3ccccc3)N2[C@H](c2ccc(OCCO)cc2)[C@@]12C(=O)Nc1ccc(C#CC3=CCCCC3)cc12 | -0.411 | 0.899 (inactive) | -2.16 (inactive) | 0.106 (inactive) | 2.29 (inactive) | 2.01 (inactive) | -0.972 (inactive) | -0.563 (inactive) | -2.96 | -0.178 | 1.45 (inactive) | 0.799 | -1.39 | 1.89 (inactive) | 0.269 (inactive) | 0.273 (inactive) |
| COc1ccc(C#Cc2ccc3c(c2)[C@]2(C(=O)N3)[C@H](c3ccccc3OCCO)N3[C@H](c4ccccc4)[C@H](c4ccccc4)OC(=O)[C@H]3[C@@H]2C(=O)NC[C@H](O)c2ccccc2)cc1 | 0.328 | 2.05 (inactive) | -2.59 (inactive) | -17.2 (active) | 1.08 (inactive) | 2.25 (inactive) | 0.158 (inactive) | -0.438 (inactive) | -3.95 | 0.0655 | 0.134 (inactive) | 0.709 | -2.01 | -1.77 (inactive) | -0.11 (inactive) | 0.108 (inactive) |
| C=C(CC1([C@@H](NP(=O)(c2ccccc2)c2ccccc2)[C@H]2C[C@@H]2CCCC)CC1)c1cccc(OC)c1 | 2.56 | 2.17 (inactive) | 1.08 (inactive) | -0.0873 (inactive) | 0.0944 (inactive) | 1.61 (inactive) | -0.283 (inactive) | -0.216 (inactive) | 3.23 | 0.219 | -0.68 (inactive) | -0.207 | -0.0814 | -1.55 (inactive) | 0.731 (inactive) | 0.788 (inactive) |
| CC(C)C[C@@H]1NC(=O)[C@H]2C[C@@H](C(=O)O)[C@@H](c3cccc(OCCO)c3)N2C1=O | 0.109 | -0.25 (inactive) | -0.636 (inactive) | -1.19 (inactive) | 0.202 (inactive) | -0.79 (inactive) | -0.191 (inactive) | 0.421 (inactive) | 0.462 | 0.0845 | 0.693 (inactive) | 0.737 | -0.404 | -2.46 (inactive) | -0.03 (inactive) | -0.134 (inactive) |
| COc1ccc(NN2C(C(O)c3ccccc3)C=CC3C(=O)N(C4CCCCC4)C(=O)C32)cc1 (centres undefined) | -0.403 | 0.047 (inactive) | -0.0925 (inactive) | -0.638 (inactive) | 0.505 (inactive) | 1.5 (inactive) | -0.0187 (inactive) | 0.0413 (inactive) | 0.0134 | 0.0348 | 0.387 (inactive) | 0.745 | -1.08 | -4.8 (inactive) | 0.329 (inactive) | 0.711 (inactive) |
| O=C(c1ccccc1)N1Cc2ccccc2C[C@@]2(N=C(c3ccc(OCCCO)cc3)O[C@H]2c2ccccc2)C1=O | -1.51 | 0.728 (inactive) | -3.22 (inactive) | 0.23 (inactive) | 1.49 (inactive) | 1.39 (inactive) | 0.0557 (inactive) | -0.469 (inactive) | -3.73 | 0.0797 | 0.742 (inactive) | 0.814 | -1.92 | -2.43 (inactive) | -0.0769 (inactive) | 0.098 (inactive) |
| C=C(CCCC)/C(=C/C[C@@H](OC(C)=O)c1cccc(OCCO)c1)c1cc(C(=O)OC)ccc1OC | 0.978 | 1.12 (inactive) | 0.0348 (inactive) | -0.943 (inactive) | 0.0599 (inactive) | 0.523 (inactive) | 0.508 (inactive) | 0.583 (inactive) | 0.1 | -0.0447 | -0.234 (inactive) | 0.826 | -3.06 | -5.01 (inactive) | 0.496 (inactive) | 0.331 (inactive) |
